Source: PubChem
In the library only some 9% were active in any assay of this set; here they are far more common.
ALDH1A1 block: ALDH1A1 (human) enzyme inhibition | P00352 | Purified ALDH1A1, NADH fluorescence, propionaldehyde substrate | Potency, µM (doses to about 75.3 µM), usual class: inhibitors | actives 7.3% (n = 220,000); active = well fitted inhibition curve with a large enough effect, not every such curve was filed as active; inconclusive = small, poorly fitted or top-dose-only effect, or another doubt; inactive = no such curve, though single readings can be large or run the other way
Lamin A splicing: LMNA splicing modulation; HeLa LMNA splicing GFP/RFP minigene ratio, 48 h; Potency, µM (series often up to 46.1 µM), hits mostly inhibitors; actives 0.01% (n = 200,000); AID 1487; active = well fitted inhibition curve with a large enough effect in the signal ratio, with a control signal flat, not every such curve was filed as active; inconclusive = small, poorly fitted or top-dose-only effect, or effect the other way, or a change in a side signal; the % refers to the signal ratio
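S3 HeLa stable clones carrying a lamin A-EGFP splicing minigene plus DsRed2 were seeded at 600 cells/well in Opti-MEM with 2% FBS, pin-dosed and incubated 48 h at 37°C. Acumen cytometry (488 nm) gave the GFP/RFP total-intensity ratio.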
HPGD block: HPGD (human) dehydrogenase inhibition; purified HPGD, NADH fluorescence kinetic, PGE2 substrate; Potency, µM, usual class: inhibitors; actives 4.3% (n = 150,000); P15428; active = well fitted inhibition curve with a large enough effect, not every such curve was filed as active; inconclusive = small, poorly fitted or top-dose-only effect, or another doubt; inactive = no such curve, though single readings can be large or run the other way
Target sequence (P15428 whole entry, looked up): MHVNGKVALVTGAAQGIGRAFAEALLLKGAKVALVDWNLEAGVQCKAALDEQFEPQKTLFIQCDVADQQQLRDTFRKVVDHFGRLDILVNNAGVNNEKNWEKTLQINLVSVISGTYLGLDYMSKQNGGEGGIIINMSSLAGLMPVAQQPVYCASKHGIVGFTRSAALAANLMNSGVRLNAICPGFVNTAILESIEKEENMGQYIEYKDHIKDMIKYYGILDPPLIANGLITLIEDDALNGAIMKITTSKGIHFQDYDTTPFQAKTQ
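20 nM HPGD preincubated 15 min at room temperature with compound in 50 mM Tris-HCl pH 8, 0.01% Tween 20. Started with 1 mM NAD+ and 30 uM prostaglandin E2; NADH fluorescence (360/450 nm) read 5 times over 30-s intervals, last minus first.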
IMPase Li inh: cell-permeable IMPase inhibitors with lithium potentiation; CHO-M1 cells, IP1 TR-FRET (IP-One), carbachol + lithium; Potency, µM (top dose mostly 59.4 µM), most hits filed as inhibitors; actives 0.35% (n = 210,000);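 note: IP1 builds up when IMPase is blocked and the TR-FRET signal falls; nearly all actives have a fitted effect of over 50% in size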
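CHO cells stably expressing M1 receptor (2000/well, cultured 16–30 h) treated 30 min at 37C with compound plus low lithium. Cytosolic IP1 by TR-FRET (665/620 ratio and 620 channel) after 10 min lysis; AC50 by Hill fit.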
Luc counter: Kinase-Glo luciferase inhibition (counter-screen). Q27757. Potency, µM (doses to about 38.3 µM), actives largely listed as inhibitors. actives 0.28% (n = 200,000). Kinase-Glo luciferase, ATP luminescence, 8 min; note: nearly all actives have a fitted effect of over 60% in size
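Substrate mix (final 50 mM imidazole pH 7.2, 50 mM KCl, 7 mM MgCl2, 10 uM ATP, 0.01% Tween 20, 0.05% BSA) plus pin-tool compound, then Kinase-Glo detection mix; 8 min ambient, luminescence read.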
Large screens that a line does not name were inactive. Unless noted, calls come from the whole dose curve; as a rule, active = well fitted curve in the direction sought with a large enough effect; inconclusive = small, poorly fitted or top-dose-only effect, or another doubt; inactive = no such curve, though single readings can be large; an effect the other way counts as inactive or inconclusive.

O=C(NCC1CCCO1)c1csc2c1CCCC2 (stereo not drawn)	HPGD block 20µM
CC(=O)Oc1ccc(N2C(=O)C3C4C=CC(CO)(O4)C3C2=O)cc1 (stereo not drawn)	ALDH1A1 block 0.71µM, HPGD block 22µM
CCCn1c(C)nc2c(NCCN3CCCC3)nc(C)nc21	none (no result: Lamin A splicing)
CC(C)NC(=O)c1ccc(-n2c(=S)[nH]c3ccccc3c2=O)cc1	Lamin A splicing inconclusive (no result: HPGD block)
COc1ccc(-c2nnn(CC(=O)c3ccc4c(c3)OCCO4)n2)cc1OC	ALDH1A1 block 28µM, Lamin A splicing inconclusive
COc1ccc(S(=O)(=O)Nc2cc(C)ccc2OC)cc1C	none
O=C1C2C3C=CC(CNS(=O)(=O)c4ccccc4)(O3)C2C(=O)N1c1ccc(Cl)cc1 (stereo not drawn)	ALDH1A1 block 0.63µM, HPGD block 22µM
COc1ccc(NC(=O)C(NCC(C)C)c2ccccc2)cc1Cl (stereo not drawn)	ALDH1A1 block 1.4µM (no result: Lamin A splicing, HPGD block)
O=C1C2C3C=CC(C4CC34)C2C(=O)N1/N=C/c1ccc(-c2ccc(Cl)cc2[N+](=O)[O-])o1 (stereo not drawn)	ALDH1A1 block inconclusive, HPGD block inconclusive
O=C(Nc1ccc(N2CCOCC2)c(C(=O)O)c1)c1ccc(Br)cc1	none (no result: ALDH1A1 block, HPGD block, IMPase Li inh, Luc counter)
CCOC(=O)C1C(=O)CC(C)(O)C(C(=O)OCC)C1c1ccc(NC(C)=O)cc1 (stereo not drawn)	none (no result: Lamin A splicing, HPGD block)
CC1(C)Cc2ccccc2-c2n[nH]c(=S)n21	ALDH1A1 block 12.6µM, Lamin A splicing inconclusive, IMPase Li inh inconclusive
CCCCn1c(CN2CCN(c3ccccc3)CC2)nc2c1c(=O)n(C)c(=O)n2C	ALDH1A1 block inconclusive, Lamin A splicing inconclusive
COc1ccc(CNC(=O)C2CCC(CNS(=O)(=O)c3cccc4nsnc34)CC2)cc1 (stereo not drawn)	ALDH1A1 block inconclusive
COc1cccc(/C=N/NC(=S)Nc2cccc(C(=O)O)c2)c1	ALDH1A1 block 32µM (no result: Lamin A splicing, HPGD block)
CC(C)NC(=O)NC(=O)CSc1nncs1	none (no result: HPGD block)
Cc1ccc(OCc2nnc(SCc3cc(=O)[nH]c4ccccc34)n2-c2ccccc2)cc1	HPGD block 11µM
O=C1/C(=C/c2cccnc2)Oc2cc(OS(=O)(=O)c3ccc(F)cc3)ccc21	ALDH1A1 block 8.9µM, HPGD block 16µM
Oc1ccc(N=C/C=C/c2ccc(Br)cc2)cc1-c1nc2ccccc2s1	ALDH1A1 block inconclusive
CCCC(=O)Nc1nc(C)c(C(C)=O)s1	ALDH1A1 block inconclusive, IMPase Li inh 8.91µM (no result: Lamin A splicing, HPGD block)
COC(=O)c1cc(CSc2nnc(-c3ccccc3)c(-c3ccccc3)n2)oc1C	ALDH1A1 block 16µM, Lamin A splicing inconclusive, HPGD block inconclusive
S=c1[nH]nc(COc2ccccc2)n1/N=C/C(Cl)=C/c1ccccc1	ALDH1A1 block 32µM, Lamin A splicing inconclusive, HPGD block 25µM
COC(=O)[C@@H]1C[C@@H]2CC[C@@H](O)C[C@@H]2N1Cc1ccc(N2CCOCC2)cc1	ALDH1A1 block inconclusive (no result: Lamin A splicing)
c1ccc2c(c1)ncn2Cc1nnc2sc(-c3ccc4c(c3)OCO4)nn12	ALDH1A1 block inconclusive, HPGD block inconclusive
CCOc1ccc2nc(N(Cc3cccnc3)C(=O)c3ccc4c(c3)OCCO4)sc2c1	none (no result: ALDH1A1 block, HPGD block, IMPase Li inh, Luc counter)
Nc1nc(=S)c2[nH]cnc2[nH]1	ALDH1A1 block inconclusive, HPGD block 35µM (no result: Lamin A splicing)
c1ccc(-n2ncc3c(NCc4cccs4)ncnc32)cc1	ALDH1A1 block inconclusive, HPGD block 5µM
O=C(CCN1CCc2ccccc21)c1ccc2c(c1)OCCO2	ALDH1A1 block 3.16µM, Lamin A splicing inconclusive
CC(=O)NCCn1c(SCC(=O)NCCC2=CCCCC2)nc2ccccc2c1=O	none
Cc1ccc(-n2ncc(C(=O)NCc3ccco3)c2C2CCN(C(=O)OC(C)(C)C)CC2)c(C)c1	none (no result: ALDH1A1 block, HPGD block, IMPase Li inh, Luc counter)
O=C(N/N=C/c1ccccc1OC(=O)c1ccc2c(c1)OCO2)c1cccc(F)c1	Lamin A splicing inconclusive
CC(=O)OCC(=O)[C@@]1(O)[C@H](OC(C)=O)C[C@H]2[C@@H]3CCC4=CC(=O)C=C[C@]4(C)[C@@]3(F)[C@@H](O)C[C@@]21C	none (no result: Lamin A splicing)
NCCCNC(=O)c1cc2ccccc2[nH]1	none
Cn1cc(CNCc2cn(C)nc2-c2ccc(C3CCCCC3)cc2)cn1	none (no result: HPGD block)
COc1ccc(N=C2C(=Nc3ccc(OC)cc3)N(c3ccc(OC)cc3)C(=S)N2c2ccccc2)cc1	ALDH1A1 block inconclusive
CCOc1ccc(Br)cc1/C=N/O	HPGD block 11µM
COc1ccc(-c2csc3ncn(-c4ccccc4)c(=O)c23)cc1OC	ALDH1A1 block 7.9µM (no result: Lamin A splicing, HPGD block)
CCC1(C)NC(=O)N(/N=C/c2cc(OC)c(O)c(OC)c2)C1=O (stereo not drawn)	ALDH1A1 block 10µM (no result: Lamin A splicing, HPGD block)
O=C(c1ccc(Cl)c(F)c1F)N1CCCC1	HPGD block 20µM
